Results reported in the supplement of paper PMC7724964.

T1: IRS1 157-267 IRS (domain begin residue: 157, domain end residue: 267), P35568
T1 chain: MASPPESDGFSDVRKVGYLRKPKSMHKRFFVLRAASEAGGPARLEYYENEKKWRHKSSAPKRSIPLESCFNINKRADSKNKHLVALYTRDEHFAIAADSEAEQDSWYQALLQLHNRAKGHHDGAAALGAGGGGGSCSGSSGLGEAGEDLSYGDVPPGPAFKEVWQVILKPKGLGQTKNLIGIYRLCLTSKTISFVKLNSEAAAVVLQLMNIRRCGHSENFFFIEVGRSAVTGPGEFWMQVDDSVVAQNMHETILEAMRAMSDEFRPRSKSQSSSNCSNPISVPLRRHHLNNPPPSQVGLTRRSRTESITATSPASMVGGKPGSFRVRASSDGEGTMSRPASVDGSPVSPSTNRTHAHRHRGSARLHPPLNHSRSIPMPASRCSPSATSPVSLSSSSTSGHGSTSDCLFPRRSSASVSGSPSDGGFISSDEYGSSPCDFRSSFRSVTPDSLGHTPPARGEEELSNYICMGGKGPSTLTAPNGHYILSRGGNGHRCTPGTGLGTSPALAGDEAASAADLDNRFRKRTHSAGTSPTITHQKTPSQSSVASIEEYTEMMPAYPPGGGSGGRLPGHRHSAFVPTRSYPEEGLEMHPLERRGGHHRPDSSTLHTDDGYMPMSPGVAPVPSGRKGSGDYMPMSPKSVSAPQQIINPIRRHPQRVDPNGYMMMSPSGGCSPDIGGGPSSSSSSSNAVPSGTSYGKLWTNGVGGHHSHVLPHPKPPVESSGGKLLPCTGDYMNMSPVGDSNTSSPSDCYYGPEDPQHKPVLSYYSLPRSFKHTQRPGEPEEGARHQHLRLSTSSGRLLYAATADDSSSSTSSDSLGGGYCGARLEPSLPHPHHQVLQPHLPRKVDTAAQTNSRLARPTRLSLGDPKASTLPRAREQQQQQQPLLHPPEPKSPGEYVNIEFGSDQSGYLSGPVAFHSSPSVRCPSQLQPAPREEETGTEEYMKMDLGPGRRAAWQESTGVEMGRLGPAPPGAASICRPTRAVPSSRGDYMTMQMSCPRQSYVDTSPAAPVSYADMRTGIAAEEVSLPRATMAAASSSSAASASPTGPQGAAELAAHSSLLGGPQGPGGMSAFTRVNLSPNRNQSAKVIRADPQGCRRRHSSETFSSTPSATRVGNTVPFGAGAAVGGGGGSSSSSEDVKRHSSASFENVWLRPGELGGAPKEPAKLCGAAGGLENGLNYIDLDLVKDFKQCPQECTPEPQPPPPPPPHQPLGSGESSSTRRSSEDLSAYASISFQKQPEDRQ

T2: LBR 1-67 LBR_tudor (domain begin residue: 1, domain end residue: 67), Q14739
T2 chain: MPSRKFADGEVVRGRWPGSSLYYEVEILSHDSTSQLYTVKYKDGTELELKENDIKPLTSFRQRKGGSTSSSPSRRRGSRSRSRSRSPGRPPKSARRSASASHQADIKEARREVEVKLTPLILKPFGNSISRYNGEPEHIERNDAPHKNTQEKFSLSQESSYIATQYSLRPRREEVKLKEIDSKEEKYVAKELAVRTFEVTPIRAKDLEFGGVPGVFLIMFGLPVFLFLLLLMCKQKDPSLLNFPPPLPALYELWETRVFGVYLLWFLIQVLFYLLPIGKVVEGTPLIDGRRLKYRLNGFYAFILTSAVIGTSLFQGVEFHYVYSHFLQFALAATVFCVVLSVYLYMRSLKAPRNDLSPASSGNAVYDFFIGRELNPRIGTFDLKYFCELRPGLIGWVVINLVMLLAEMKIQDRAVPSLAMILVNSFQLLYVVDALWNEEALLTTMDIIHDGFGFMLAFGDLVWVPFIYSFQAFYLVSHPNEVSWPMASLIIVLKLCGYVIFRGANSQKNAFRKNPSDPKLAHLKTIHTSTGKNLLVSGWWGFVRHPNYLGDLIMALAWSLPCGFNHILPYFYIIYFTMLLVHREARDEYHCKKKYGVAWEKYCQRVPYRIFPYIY

T3: ZGPAT 120-268 zf-CCCH+TUDOR (domain begin residue: 120, domain end residue: 268), Q8N5A5
T3 chain: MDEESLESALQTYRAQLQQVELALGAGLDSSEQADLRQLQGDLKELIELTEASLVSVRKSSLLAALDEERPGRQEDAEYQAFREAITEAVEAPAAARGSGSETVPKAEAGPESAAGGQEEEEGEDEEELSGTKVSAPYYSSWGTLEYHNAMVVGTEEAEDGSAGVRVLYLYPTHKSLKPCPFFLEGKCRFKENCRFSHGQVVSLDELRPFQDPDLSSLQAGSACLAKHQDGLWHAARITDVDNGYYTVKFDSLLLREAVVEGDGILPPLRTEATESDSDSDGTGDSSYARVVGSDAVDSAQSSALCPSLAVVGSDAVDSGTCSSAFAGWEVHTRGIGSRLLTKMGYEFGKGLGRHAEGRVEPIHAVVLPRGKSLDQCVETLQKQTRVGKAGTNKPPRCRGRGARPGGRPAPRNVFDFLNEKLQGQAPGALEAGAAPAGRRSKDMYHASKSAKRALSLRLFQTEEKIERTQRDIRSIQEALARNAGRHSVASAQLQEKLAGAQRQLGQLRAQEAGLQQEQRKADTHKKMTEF

T4: RARA 175-421 Hormone_recep (domain begin residue: 175, domain end residue: 421), P10276
T4 chain: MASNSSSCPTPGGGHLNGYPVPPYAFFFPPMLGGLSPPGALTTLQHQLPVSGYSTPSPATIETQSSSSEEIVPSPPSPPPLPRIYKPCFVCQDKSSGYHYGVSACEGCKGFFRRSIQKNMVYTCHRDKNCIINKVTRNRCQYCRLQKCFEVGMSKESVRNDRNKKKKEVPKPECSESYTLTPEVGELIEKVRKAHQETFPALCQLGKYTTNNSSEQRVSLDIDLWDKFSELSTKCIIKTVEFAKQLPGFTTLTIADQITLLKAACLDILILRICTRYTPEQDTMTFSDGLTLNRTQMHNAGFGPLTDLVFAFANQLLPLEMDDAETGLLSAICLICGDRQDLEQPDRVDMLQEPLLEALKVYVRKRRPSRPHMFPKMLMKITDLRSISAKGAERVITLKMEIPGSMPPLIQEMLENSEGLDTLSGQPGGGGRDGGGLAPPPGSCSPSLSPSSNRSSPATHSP

T5: KAT8 2-458 Tudor-knot+MOZ_SAS (domain begin residue: 2, domain end residue: 458), Q9H7Z6
T5 chain: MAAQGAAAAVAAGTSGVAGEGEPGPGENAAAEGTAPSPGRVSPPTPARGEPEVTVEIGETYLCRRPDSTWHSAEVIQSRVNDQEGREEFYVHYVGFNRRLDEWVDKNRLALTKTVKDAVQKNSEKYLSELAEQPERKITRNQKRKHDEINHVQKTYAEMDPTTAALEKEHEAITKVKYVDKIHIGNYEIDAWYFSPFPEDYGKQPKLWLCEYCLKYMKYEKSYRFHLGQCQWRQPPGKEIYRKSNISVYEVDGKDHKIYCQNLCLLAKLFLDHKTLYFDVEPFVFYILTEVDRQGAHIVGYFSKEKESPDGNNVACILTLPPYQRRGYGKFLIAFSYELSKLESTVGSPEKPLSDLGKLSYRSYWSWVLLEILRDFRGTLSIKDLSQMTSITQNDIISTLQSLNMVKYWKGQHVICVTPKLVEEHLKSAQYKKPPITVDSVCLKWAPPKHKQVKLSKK

T6: TDRD1 261-449 TUDOR (domain begin residue: 261, domain end residue: 449), Q9BXT4
T6 chain: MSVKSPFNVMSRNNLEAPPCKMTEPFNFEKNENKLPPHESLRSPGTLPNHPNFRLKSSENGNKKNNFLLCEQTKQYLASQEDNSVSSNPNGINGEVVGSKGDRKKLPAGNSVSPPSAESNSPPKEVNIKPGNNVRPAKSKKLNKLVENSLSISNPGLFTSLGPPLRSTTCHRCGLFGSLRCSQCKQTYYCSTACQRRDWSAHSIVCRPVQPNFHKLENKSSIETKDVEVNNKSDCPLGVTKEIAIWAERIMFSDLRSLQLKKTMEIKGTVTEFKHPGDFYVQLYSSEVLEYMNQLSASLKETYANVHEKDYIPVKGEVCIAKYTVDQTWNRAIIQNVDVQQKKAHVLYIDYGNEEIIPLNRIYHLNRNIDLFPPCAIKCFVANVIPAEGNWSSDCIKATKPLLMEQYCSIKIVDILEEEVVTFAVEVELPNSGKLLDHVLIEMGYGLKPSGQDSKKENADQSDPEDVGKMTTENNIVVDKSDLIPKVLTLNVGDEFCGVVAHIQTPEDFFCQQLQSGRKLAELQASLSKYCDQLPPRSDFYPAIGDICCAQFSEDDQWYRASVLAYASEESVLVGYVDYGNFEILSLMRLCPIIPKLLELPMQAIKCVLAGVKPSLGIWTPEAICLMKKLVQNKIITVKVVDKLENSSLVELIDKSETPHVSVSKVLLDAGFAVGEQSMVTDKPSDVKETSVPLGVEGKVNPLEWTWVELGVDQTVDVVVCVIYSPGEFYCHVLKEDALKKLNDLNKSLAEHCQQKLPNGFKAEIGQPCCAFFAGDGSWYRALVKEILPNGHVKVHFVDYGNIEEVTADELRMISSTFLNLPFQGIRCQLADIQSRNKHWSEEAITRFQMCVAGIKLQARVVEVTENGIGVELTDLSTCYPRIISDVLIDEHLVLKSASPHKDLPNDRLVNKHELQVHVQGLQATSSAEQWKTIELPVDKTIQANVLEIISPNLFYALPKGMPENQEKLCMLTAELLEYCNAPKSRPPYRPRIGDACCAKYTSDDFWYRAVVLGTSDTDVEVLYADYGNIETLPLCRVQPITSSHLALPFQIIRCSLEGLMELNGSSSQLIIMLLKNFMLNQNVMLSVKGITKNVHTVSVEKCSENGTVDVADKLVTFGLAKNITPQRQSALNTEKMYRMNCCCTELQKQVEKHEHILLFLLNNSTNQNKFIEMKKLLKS


Molecular target: KPNB1 1-876 IBN_N+Arm (domain begin residue: 1, domain end residue: 876), Q14974
Experiment: phage ELISA signal ratio (GST-PRM binding over GST background); higher = stronger binding of peptide-phage to the PRM
How it was run: (§1)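 Human peptide recognition domains were expressed in 96-well plates as fusions to the C-terminus of glutathione S-transferase (GST) and selected against an M13 phage library displaying randomized hexadecapeptides, cysteine-free and glycine-flanked, on the gene-8 major coat protein. Five selection rounds were run, and approximately 48 individual clones from rounds 4 and 5 were tested by phage ELISA. Each value is the ELISA signal on the GST-domain fusion divided by the signal on GST alone. Positive clones were sequenced.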

Sequence of KPNB1 1-876 IBN_N+Arm (domain begin residue: 1, domain end residue: 876), Q14974 (Q14974 whole entry): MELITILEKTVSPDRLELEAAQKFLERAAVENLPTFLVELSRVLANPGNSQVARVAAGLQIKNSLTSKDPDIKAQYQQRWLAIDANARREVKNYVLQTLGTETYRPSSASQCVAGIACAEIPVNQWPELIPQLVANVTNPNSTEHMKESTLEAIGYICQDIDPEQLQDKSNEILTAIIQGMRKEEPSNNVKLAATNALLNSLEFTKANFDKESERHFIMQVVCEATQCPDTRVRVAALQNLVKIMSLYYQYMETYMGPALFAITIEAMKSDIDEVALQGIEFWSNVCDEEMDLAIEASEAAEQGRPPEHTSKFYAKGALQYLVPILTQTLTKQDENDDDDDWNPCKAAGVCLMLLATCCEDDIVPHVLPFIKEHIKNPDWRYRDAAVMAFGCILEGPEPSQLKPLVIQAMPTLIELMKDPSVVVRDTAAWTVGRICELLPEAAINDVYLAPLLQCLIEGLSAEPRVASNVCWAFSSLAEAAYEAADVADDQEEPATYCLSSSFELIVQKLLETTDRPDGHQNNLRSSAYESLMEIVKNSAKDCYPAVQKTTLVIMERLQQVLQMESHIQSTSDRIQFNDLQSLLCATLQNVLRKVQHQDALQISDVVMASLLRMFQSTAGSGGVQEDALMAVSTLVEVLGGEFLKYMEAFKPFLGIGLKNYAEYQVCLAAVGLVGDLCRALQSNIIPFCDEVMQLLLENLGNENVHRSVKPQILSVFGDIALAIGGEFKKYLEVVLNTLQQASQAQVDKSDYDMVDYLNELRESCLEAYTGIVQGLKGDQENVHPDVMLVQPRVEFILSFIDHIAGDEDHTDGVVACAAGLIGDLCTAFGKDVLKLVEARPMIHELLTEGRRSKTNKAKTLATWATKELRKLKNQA

In order of rising “phage ELISA signal ratio” value:
1. WISFPFSDWQGDLFTF  10.3
2. PSEWENYMSVGDIFIF  16.9
3. PWPQEYTTDLTSVFWF  19.7
4. WDWVVREMSFDEVFIF  20.4

Molecular target: HSPA9 438-651 HSP70 (domain begin residue: 438, domain end residue: 651), P38646
Experiment: as above
How it was run: as §1

Sequence of HSPA9 438-651 HSP70 (domain begin residue: 438, domain end residue: 651), P38646 (P38646 whole entry): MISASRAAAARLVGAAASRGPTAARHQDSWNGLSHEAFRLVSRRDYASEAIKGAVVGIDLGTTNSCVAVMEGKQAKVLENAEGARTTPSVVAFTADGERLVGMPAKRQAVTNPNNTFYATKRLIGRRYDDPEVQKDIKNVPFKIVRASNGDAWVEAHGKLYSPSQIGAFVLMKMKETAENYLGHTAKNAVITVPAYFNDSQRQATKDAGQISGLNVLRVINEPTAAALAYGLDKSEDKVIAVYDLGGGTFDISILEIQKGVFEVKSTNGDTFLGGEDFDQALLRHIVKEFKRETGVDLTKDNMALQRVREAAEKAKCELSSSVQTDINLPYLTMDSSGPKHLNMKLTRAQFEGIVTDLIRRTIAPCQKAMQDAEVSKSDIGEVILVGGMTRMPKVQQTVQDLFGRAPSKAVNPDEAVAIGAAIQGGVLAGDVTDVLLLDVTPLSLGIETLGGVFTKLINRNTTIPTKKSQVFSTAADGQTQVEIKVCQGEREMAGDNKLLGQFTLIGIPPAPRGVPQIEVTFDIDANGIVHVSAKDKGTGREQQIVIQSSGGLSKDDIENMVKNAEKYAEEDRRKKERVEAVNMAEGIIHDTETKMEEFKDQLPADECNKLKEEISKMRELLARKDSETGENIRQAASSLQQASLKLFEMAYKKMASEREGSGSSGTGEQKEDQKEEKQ

In order of falling “phage ELISA signal ratio” value:
1. PYGLTAEGYERFLWLV  28
2. DLQQWIIDFYIHSMET  20.6
3. YFTMDHDAWHYFQLYA  20.2
4. STEFFYDWGYWEQMIE  19.8
5. VFTFTMSWDAWEYILY  18.4

Molecular target: KARS 71-214 tRNA_anti-codon (domain begin residue: 71, domain end residue: 214), Q15046
Experiment: as above
How it was run: as §1

Sequence of KARS 71-214 tRNA_anti-codon (domain begin residue: 71, domain end residue: 214), Q15046 (Q15046 whole entry, looked up, tested part not stated): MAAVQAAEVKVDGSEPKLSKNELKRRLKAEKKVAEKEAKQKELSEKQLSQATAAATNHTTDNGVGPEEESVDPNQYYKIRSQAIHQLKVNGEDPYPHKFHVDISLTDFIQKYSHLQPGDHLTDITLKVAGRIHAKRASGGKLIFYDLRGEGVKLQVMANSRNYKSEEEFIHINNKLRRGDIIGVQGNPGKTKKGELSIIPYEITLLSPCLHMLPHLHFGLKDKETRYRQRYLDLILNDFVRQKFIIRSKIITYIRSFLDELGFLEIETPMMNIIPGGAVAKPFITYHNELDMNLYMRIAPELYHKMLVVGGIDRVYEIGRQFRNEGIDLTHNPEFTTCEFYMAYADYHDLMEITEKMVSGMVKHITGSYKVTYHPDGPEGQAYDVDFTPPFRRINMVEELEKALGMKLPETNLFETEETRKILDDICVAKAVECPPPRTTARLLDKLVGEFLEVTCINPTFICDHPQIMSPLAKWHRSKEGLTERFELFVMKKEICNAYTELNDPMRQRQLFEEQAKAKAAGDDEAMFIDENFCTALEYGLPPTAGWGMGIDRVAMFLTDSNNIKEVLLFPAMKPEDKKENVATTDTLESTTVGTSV

In order of rising “phage ELISA signal ratio” value:
1. ETWADYFNVPISWIHE  18.1
2. DWEWYQYFNAPQPVKG  25.1

Molecular target: KMT2C 995-1055 PHD (domain begin residue: 995, domain end residue: 1055)
Experiment: as above
How it was run: as §1

VKTPVEDWKYLTFYYI was tested, and the “phage ELISA signal ratio” value was 6.07.

Molecular target: KMT2C 1055-1137 PHD (domain begin residue: 1055, domain end residue: 1137)
Experiment: as above
How it was run: as §1

In order of falling “phage ELISA signal ratio” value:
1. FETLEVIPGLGEFFKQ  6.9
2. DNYMESMYEAMGDPKK  6.88

Molecular target: T1, IRS1 157-267 IRS (domain begin residue: …
Experiment: as above
How it was run: as §1

In order of rising “phage ELISA signal ratio” value:
1. GYENWIPEGYRWQDWK  18
2. IWTWEYNPHYEIIHDM  18.6
3. DLVDWMSATWNENPWY  20.7

Molecular target: T2, LBR 1-67 LBR_tudor (domain begin …
Experiment: as above
How it was run: as §1

In order of rising “phage ELISA signal ratio” value:
1. YNFIESMYTMEPMPMH  3.33
2. DDVTWMWPPGGYFVNM  4.54
3. QQQKHPNFALHYHQDQ  6.64
4. FHGIWVQDELRVWMMD  8.63

Molecular target: SETD1A 2-220 RRM_1 (domain begin residue: 2, domain end residue: 220), O15047
Experiment: as above
How it was run: as §1

With YNFIESMYTMEPMPMH the “phage ELISA signal ratio” value was 4.24.

Molecular target: T3, ZGPAT 120-268 zf-CCCH+TUDOR (domain …
Experiment: as above
How it was run: as §1

For YNFIESMYTMEPMPMH, the “phage ELISA signal ratio” value was 3.65.

Molecular target: MAD2L1 2-205 HORMA (domain begin residue: 2, domain end residue: 205), Q13257
Experiment: as above
How it was run: as §1

Sequence of MAD2L1 2-205 HORMA (domain begin residue: 2, domain end residue: 205), Q13257 (Q13257 whole entry): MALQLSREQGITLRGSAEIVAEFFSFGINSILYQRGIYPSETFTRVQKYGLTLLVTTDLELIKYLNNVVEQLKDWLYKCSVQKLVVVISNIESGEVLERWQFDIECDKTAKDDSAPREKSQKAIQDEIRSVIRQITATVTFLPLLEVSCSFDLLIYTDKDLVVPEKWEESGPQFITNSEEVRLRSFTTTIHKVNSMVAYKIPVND

With SWWMLQGPKQMNEIHA the “phage ELISA signal ratio” value was 8.75.

Molecular target: KDM6A 1-520 TPR_8 (domain begin residue: 1, domain end residue: 520), O15550
Experiment: as above
How it was run: as §1

Sequence of KDM6A 1-520 TPR_8 (domain begin residue: 1, domain end residue: 520), O15550 (O15550 whole entry): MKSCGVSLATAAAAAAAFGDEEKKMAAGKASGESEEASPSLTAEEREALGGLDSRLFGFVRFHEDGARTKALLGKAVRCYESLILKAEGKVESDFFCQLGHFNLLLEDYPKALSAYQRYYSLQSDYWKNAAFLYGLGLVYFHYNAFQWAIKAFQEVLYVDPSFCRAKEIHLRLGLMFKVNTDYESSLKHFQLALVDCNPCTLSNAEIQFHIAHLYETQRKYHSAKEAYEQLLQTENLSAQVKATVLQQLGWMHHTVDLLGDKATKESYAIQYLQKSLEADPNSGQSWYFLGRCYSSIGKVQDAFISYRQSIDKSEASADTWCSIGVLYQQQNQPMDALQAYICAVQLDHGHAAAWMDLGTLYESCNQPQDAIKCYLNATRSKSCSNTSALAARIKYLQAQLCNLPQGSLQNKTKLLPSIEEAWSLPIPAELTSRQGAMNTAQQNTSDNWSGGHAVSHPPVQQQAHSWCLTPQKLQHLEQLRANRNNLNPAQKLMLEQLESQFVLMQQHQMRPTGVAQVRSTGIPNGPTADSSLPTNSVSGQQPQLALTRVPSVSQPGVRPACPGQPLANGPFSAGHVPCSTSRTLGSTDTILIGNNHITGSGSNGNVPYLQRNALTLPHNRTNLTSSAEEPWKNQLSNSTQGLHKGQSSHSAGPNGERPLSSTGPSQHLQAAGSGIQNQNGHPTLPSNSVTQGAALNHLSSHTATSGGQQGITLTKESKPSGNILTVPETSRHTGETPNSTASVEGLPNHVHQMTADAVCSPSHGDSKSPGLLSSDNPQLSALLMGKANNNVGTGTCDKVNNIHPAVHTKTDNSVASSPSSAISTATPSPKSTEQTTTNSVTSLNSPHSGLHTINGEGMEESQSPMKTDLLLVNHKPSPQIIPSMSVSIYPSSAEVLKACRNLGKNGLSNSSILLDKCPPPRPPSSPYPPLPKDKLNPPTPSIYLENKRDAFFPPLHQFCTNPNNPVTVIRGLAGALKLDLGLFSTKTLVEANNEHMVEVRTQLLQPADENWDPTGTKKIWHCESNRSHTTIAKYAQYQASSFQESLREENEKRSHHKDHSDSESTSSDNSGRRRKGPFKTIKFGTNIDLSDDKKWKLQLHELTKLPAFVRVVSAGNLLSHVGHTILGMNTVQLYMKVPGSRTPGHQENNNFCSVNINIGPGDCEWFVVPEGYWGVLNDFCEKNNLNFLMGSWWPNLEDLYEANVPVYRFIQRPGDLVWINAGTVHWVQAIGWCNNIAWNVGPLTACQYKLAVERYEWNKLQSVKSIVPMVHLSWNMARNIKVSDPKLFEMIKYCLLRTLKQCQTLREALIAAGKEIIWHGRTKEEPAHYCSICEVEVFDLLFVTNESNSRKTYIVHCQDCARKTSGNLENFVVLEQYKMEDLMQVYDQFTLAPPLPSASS

In order of falling “phage ELISA signal ratio” value:
1. IYLDQWFEEISTYVPA  8.33
2. SPNVVEYPDWFMWAIE  7.87
3. HYMEMLYEQLAISQAI  5.05

Molecular target: T4, RARA 175-421 Hormone_recep (domain …
Experiment: as above
How it was run: as §1

With STEFFYDWGYWEQMIE the “phage ELISA signal ratio” value was 9.16.

Molecular target: T5, KAT8 2-458 Tudor-knot+MOZ_SAS (domain …
Experiment: as above
How it was run: as §1

YIDHMYDVVMYEEIEW was tested, and the “phage ELISA signal ratio” value was 3.94.

Molecular target: T6, TDRD1 261-449 TUDOR (domain begin …
Experiment: as above
How it was run: as §1

For YIDHMYDVVMYEEIEW, the “phage ELISA signal ratio” value was 8.98.
